# Activity calls are given as the source filed them.
# Tests used:
# [1] = tested on: PRMT1 (protein arginine N-methyltransferase 1); test: PRMT1 binders on small-molecule microarrays, primary screen, biochemical, small-molecule microarray, 635 nm fluorescence (AID 1088); settings: small-molecule microarray binding, higher = more signal;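 note: binding of Prmt1 protein to compounds spotted on small-molecule microarray slides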
# [2] = yeast growth modulation, basal conditions, primary screen, YJM789 clinical isolate, OD600, 24 h (AID 1089);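 note: growth of clinical yeast isolate S. cerevisiae YJM 789 seeded 1000 cells per well; test concentration not given here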; settings: S. cerevisiae YJM789 growth, higher = more signal, called active from +8 up or from −8 down
# [3] = fission yeast growth modulation, primary screen, strain 972, OD600, 24 h, no modulator (AID 1090);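 note: basal condition with compound alone and no growth modifier present; test concentration not given here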; settings: S. pombe 972 growth, higher = more signal, called active from +8 up or from −8 down
# [4] = S. cerevisiae growth modulation with rapamycin, primary screen, strain BY4716, OD600, 96 h (AID 1091); settings: higher = more signal, called active from +8 up or from −8 down; note: test concentration not given here
# [5] = biological target: Torsin-1A-interacting protein 2 (Homo sapiens) (UniProt Q8NFQ8); test: LULL1 binders on small-molecule microarray, primary screen, cell lysate, human LULL1 lysate, 635/667 nm fluorescence (AID 1092); settings: hLULL1 lysate binding, 635 nm fluorescence, higher = more signal;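 note: probe is lysate of COS7 cells overexpressing human LULL1; score merges per-feature 667 nm fluorescence with signal-to-noise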
# [6] = E. coli growth modulation, two-sided OD650, primary screen, E. coli filamentation project, strain DRC41, 24 h (AID 1093); settings: OD650, 24 h, higher = more signal, called active from +8 up or from −8 down;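 note: MC1000 strain lacking acrAB efflux and sulA so SOS filamentation is blocked; test concentration not given here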
# [7] = small-molecule microarray binders of probe aLefty2, primary screen, biochemical, biotinylated probe, 635/667 nm fluorescence (AID 1094); settings: higher = more signal;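 note: score merges spot fluorescence near 667 nm with spot signal-to-noise ratio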
# [8] = tested on: Noggin (protein binding on small-molecule microarray); test: Noggin binders on small-molecule microarray, primary screen, biochemical, 635/667 nm fluorescence (AID 1095); settings: 635 nm fluorescence, higher = more signal;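 note: score merges 667 nm feature fluorescence with signal to noise over triplicate slides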
# [9] = biological target: Neurogenic locus notch homolog protein 3 (Homo sapiens) (UniProt Q9UM47); test: NOTCH3 binders on small-molecule microarray, primary screen, biochemical, 635/667 nm fluorescence (AID 1096); settings: NOTCH3 binding, 635 nm fluorescence, higher = more signal
# [10] = small-molecule microarray binders of probe aEGFR, primary screen, biochemical, biotinylated probe, 635/667 nm fluorescence (AID 1097); settings: higher = more signal;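 note: probe is a biotinylated anti-EGFR antibody binding compounds printed on slides; score combines fluorescence near 667 nm and signal to noise of each spot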
# Sequence of Torsin-1A-interacting protein 2 (Homo sapiens) (Q8NFQ8 whole entry, looked up): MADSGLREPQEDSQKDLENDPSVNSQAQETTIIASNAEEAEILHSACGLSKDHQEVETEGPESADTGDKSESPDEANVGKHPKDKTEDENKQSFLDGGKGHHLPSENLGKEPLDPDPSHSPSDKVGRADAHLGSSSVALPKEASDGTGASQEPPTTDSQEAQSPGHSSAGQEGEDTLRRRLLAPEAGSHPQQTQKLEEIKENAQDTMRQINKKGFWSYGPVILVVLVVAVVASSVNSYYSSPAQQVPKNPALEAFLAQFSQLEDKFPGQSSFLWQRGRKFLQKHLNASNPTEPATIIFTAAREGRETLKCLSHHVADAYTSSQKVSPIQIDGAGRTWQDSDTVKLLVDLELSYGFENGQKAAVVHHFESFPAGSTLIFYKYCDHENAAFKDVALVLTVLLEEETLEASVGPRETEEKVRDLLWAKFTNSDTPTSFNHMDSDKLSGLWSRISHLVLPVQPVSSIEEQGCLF
# Sequence of Neurogenic locus notch homolog protein 3 (Homo sapiens) (Q9UM47 whole entry, looked up): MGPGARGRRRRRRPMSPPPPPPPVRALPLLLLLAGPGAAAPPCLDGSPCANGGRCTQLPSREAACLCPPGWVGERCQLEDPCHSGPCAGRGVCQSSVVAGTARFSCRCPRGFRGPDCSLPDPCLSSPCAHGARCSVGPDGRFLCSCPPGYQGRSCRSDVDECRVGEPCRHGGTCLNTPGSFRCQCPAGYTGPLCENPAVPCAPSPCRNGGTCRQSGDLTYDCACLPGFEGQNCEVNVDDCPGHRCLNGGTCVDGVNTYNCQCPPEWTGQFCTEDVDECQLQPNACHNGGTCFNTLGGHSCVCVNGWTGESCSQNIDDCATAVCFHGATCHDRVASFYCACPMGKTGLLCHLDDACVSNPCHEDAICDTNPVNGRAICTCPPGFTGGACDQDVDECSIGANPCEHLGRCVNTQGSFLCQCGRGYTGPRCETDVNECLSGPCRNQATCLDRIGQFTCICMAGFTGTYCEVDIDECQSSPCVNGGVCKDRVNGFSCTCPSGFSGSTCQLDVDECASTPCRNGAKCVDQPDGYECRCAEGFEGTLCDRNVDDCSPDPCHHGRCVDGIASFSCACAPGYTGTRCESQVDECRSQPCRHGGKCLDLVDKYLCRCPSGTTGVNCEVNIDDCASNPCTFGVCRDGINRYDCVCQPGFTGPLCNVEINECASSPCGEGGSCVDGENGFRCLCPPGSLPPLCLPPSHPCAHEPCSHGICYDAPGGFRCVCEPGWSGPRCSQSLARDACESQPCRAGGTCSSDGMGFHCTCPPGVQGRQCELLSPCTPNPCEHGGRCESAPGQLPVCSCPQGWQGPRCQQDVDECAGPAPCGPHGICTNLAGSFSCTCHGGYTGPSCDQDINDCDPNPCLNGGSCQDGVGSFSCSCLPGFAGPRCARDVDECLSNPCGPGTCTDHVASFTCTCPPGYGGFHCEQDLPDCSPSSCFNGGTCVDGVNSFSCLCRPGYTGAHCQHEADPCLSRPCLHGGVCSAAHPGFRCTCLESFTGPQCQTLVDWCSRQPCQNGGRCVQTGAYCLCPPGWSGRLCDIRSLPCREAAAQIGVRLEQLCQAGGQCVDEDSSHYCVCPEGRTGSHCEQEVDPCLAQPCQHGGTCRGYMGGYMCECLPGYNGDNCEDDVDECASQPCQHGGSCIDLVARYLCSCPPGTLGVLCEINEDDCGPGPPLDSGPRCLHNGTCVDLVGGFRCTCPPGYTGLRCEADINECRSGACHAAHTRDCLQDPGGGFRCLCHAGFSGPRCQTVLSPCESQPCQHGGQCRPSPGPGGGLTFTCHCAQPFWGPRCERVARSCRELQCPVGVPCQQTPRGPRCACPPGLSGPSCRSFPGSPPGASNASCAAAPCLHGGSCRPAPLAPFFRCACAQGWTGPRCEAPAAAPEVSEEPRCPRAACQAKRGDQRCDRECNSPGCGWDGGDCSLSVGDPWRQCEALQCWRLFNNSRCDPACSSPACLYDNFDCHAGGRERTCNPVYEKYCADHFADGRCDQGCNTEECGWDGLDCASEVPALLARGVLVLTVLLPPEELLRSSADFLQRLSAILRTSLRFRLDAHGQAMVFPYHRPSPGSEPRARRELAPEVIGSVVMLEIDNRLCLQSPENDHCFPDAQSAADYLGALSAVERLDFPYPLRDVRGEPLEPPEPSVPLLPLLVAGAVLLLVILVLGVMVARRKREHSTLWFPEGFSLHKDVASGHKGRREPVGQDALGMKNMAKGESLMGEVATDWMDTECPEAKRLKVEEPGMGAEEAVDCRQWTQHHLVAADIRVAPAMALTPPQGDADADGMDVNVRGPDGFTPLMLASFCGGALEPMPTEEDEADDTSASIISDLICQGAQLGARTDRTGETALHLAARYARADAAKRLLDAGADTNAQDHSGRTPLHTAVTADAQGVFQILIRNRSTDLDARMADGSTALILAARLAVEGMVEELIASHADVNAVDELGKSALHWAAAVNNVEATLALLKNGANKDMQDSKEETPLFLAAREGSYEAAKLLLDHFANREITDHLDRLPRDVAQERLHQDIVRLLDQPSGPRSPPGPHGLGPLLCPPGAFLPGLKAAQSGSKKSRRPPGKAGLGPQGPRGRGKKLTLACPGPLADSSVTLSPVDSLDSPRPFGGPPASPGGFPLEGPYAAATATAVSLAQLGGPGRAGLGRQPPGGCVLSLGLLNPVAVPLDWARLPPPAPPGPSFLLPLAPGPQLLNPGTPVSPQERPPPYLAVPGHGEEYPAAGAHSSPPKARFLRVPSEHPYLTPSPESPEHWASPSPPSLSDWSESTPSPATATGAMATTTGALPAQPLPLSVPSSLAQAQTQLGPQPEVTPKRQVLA
Structure (SMILES),composite z-score [1],z-score [2],z-score [3],z-score [4],composite z-score [5],z-score [6],composite z-score [7],composite z-score [8],composite z-score [9],composite z-score [10]
C=CCC(OC(C)=O)[C@@H]1[C@@H](N(Cc2ccc(-c3ccccc3)cc2)C(=O)c2cccc3ccccc23)c2cc(OCCCO)ccc2N1C(=O)c1ccc2ccccc2c1 (stereo not given in full),0.189,-0.521 (inactive),-0.328 (inactive),-0.569 (inactive),0.813,-0.584 (inactive),0.0802,-0.106,-0.0403,-0.136
COC(=O)c1ccc([C@H](NC(=O)c2ccccc2)[C@]2(C)C[C@H]2C2CCCCC2)cc1,0.0232,0.696 (inactive),1.52 (inactive),-1.23 (inactive),3.03,-1.38 (inactive),0.223,-0.178,1.05,-0.116
CN1C(=O)C2C=CC(C(O)c3ccc(-c4ccccc4)s3)N(Nc3ccccc3)C2C1=O (stereo not given),0.932,-1.29 (inactive),0.447 (inactive),0.164 (inactive),2.91,-0.576 (inactive),0.182,-0.399,1.11,-0.0043
CCOC(=O)C1=C(C(=O)OCC)N(S(=O)(=O)CC[Si](C)(C)C)[C@H](c2ccccc2)CC1,1.03,0.807 (inactive),1.83 (inactive),1.85 (inactive),1.84,-0.219 (inactive),0.138,0.472,1.07,0.108
CC(C)CNC(=O)[C@@H]1c2ccccc2C(=O)N(C2Cc3ccccc3C2)[C@H]1c1ccc(CO)cc1,0.962,-0.226 (inactive),-0.59 (inactive),-0.434 (inactive),2.59,2.01 (inactive),0.159,-0.646,-0.145,-0.311
COC(=O)C1(CC(C)C)C=C2C(=C(C(C)C)C(=O)C2C)CN1 (stereo not given),-0.866,-0.166 (inactive),-0.0608 (inactive),1.08 (inactive),0.412,-0.844 (inactive),-0.0289,-1.29,-0.877,-0.103
CN(C)CCCC[C@@H]1NC(=O)[C@H]2C[C@@H](C(=O)NCc3ccc(F)cc3)[C@@H](c3ccc(O)cc3)N2C1=O,1.56,-0.42 (inactive),-1.1 (inactive),-0.462 (inactive),1.42,0.539 (inactive),0.0672,1.78,0.719,0.0579
C=CCC(OC(C)=O)[C@@H]1[C@@H](N(Cc2ccc(-c3cccc(C(F)(F)F)c3)o2)C(=O)Cc2ccc(F)cc2)c2cc(OCCCO)ccc2N1C(=O)c1ccc2ccccc2c1 (stereo not given in full),-1.22,-0.428 (inactive),0.498 (inactive),-1.2 (inactive),-0.305,-0.381 (inactive),-0.0485,0.0055,-0.35,0.0804
CC(C)(C)OC(=O)CC[C@]1(C(=O)N2CCOCC2)N=C(c2ccc(OCCCO)cc2)O[C@H]1c1ccccc1CN=[N+]=[N-],1.55,-0.673 (inactive),0.306 (inactive),-0.611 (inactive),3.32,-0.798 (inactive),-0.127,1.79,0.725,-0.044
CN(C)CCCC[C@@H]1NC(=O)[C@@H]2C[C@H](C(=O)NCc3ccc(F)cc3)[C@H](c3ccc(O)cc3)N2C1=O,1.34,0.582 (inactive),-1.4 (inactive),0.0709 (inactive),2.72,-0.585 (inactive),0.164,1.9,0.968,0.364
CC(=O)NCCCC[C@@H]1NC(=O)[C@H]2C[C@@H](C(=O)NCCCCCC[N+](C)(C)C)[C@@H](c3ccc(O)cc3)N2C1=O,1.55,-0.509 (inactive),0.555 (inactive),-0.489 (inactive),3.04,0.478 (inactive),-0.0206,1.46,0.702,-0.125
